compound: C#CCNC(=O)CCSSCCC(=O)NCCc1ccc(C=O)c(C=O)c1; assay: lysine labeling ratio R10:1 (500 µM / 50 µM probe), SILAC-ABPP in living cells; higher = lower intrinsic lysine reactivity toward the probe, active = 2 or less; details: HeLa; probe concentrations 500 vs 50 µM
In short: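 Living SILAC light and heavy HeLa cells in PBS at room temperature were treated with an alkyne-tagged, disulfide-linked lysine probe at 50 µM or 500 µM, with forward and reverse label swaps. The mixed lysates were clicked to biotin-azide, digested with trypsin, captured on neutravidin, released with DTT, alkylated and run by LC-MS/MS on a TIMS-TOF Pro. R for each lysine is the filtered median high-probe/low-probe MS1 peptide ratio, taken again as the median over forward and reverse replicates. Any value above 20 is set to 20.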

UniProt Q9NQS3, sequence (Q9NQS3 whole entry, looked up): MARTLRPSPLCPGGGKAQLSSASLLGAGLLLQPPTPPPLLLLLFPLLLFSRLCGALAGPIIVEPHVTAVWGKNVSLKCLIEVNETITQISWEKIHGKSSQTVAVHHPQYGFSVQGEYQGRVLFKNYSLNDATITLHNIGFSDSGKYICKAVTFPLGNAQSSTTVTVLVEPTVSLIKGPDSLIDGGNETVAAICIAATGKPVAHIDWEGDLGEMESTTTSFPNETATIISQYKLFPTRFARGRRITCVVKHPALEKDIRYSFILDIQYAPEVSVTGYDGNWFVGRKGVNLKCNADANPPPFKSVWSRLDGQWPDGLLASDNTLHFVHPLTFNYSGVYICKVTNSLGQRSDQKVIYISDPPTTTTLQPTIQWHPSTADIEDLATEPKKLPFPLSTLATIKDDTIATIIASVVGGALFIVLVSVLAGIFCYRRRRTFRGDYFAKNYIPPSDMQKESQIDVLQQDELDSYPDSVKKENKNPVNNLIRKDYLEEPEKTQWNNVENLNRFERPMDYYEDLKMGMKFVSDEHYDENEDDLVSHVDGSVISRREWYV
UniProt P10599, sequence (P10599 whole entry): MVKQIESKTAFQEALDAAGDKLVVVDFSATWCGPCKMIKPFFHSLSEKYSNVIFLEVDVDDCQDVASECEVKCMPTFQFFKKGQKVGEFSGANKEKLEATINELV
UniProt P10646, sequence (P10646 whole entry): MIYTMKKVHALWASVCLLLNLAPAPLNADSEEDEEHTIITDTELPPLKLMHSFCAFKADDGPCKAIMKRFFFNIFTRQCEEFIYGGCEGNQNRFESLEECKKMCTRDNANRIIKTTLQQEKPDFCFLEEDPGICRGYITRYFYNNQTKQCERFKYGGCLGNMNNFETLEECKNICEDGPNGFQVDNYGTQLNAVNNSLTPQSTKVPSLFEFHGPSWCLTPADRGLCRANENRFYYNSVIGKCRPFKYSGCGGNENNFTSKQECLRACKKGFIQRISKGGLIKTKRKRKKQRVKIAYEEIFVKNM
UniProt P35221, sequence (P35221 whole entry): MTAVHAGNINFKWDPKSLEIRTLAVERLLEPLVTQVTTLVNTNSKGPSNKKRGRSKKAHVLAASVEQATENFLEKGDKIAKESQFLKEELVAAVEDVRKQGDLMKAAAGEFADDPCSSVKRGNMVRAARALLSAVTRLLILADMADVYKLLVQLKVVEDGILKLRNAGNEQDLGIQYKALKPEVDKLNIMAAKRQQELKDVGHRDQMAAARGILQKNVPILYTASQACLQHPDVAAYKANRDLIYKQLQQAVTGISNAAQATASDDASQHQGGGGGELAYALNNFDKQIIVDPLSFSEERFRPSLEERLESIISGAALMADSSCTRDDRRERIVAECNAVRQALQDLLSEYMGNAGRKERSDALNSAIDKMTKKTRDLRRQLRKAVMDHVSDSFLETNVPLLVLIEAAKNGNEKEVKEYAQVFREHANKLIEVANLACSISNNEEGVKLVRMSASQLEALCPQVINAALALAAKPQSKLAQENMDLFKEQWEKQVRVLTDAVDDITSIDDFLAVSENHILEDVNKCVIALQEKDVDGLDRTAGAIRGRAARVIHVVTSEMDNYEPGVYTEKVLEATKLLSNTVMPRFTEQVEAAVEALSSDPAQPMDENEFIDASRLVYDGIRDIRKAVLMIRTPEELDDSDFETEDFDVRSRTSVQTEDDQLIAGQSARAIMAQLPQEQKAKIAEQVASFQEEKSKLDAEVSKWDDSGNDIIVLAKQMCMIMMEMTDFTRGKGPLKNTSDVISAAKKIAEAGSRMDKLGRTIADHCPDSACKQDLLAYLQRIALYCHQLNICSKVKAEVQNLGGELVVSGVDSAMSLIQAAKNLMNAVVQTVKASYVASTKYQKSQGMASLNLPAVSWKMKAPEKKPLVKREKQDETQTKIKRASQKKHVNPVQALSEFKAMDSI
UniProt Q08345, sequence (Q08345 whole entry): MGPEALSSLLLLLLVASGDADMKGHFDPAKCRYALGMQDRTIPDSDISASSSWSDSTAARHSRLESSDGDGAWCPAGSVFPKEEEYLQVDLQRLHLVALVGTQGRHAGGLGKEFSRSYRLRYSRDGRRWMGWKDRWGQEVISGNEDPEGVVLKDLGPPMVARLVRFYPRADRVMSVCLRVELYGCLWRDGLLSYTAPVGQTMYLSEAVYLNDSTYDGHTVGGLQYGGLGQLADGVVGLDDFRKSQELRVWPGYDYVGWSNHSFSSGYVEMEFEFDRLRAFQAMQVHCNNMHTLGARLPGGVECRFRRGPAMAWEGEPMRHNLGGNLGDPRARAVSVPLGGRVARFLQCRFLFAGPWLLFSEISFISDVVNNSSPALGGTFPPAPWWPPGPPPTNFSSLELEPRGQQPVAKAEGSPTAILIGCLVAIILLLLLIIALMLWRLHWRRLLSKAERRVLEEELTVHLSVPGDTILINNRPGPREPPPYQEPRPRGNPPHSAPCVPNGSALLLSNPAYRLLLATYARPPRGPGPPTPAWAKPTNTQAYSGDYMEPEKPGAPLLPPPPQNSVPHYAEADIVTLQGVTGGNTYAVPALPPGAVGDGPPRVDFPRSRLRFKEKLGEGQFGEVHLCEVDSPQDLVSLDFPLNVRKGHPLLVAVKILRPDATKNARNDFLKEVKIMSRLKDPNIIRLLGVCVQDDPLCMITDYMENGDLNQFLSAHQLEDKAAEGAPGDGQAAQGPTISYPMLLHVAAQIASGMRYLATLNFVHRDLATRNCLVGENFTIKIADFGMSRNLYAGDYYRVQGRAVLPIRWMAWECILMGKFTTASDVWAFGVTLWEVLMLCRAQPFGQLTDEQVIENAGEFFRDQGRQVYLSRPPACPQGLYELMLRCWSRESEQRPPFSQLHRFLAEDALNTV
UniProt Q14126, sequence (Q14126 whole entry): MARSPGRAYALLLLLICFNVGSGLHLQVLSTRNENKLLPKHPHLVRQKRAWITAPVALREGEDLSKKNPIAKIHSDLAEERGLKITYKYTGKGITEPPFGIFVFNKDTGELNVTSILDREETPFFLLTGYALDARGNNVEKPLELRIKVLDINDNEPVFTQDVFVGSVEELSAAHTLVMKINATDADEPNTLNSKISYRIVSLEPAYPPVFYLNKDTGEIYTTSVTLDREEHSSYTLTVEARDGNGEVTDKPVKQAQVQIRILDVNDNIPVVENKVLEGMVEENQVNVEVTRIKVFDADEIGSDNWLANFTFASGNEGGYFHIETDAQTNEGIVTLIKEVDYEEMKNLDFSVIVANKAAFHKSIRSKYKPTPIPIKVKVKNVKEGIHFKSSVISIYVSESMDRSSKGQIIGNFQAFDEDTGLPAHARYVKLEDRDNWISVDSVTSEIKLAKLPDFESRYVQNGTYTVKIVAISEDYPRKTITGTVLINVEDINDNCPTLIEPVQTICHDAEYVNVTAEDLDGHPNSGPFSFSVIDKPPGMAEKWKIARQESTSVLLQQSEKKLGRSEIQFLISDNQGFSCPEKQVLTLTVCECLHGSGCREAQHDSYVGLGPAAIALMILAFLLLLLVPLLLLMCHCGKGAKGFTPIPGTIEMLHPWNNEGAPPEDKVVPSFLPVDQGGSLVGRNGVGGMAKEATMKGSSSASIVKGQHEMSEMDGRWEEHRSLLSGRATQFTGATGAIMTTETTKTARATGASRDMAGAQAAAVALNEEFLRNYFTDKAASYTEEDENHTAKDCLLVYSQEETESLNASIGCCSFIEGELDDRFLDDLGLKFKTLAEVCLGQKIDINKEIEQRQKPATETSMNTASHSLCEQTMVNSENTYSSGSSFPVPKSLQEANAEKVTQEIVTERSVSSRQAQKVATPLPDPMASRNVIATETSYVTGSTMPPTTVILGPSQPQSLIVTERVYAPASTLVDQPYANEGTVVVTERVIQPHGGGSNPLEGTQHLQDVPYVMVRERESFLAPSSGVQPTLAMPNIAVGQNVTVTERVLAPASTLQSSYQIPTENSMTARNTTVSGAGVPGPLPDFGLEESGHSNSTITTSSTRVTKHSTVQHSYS
UniProt P17844, sequence (P17844 whole entry): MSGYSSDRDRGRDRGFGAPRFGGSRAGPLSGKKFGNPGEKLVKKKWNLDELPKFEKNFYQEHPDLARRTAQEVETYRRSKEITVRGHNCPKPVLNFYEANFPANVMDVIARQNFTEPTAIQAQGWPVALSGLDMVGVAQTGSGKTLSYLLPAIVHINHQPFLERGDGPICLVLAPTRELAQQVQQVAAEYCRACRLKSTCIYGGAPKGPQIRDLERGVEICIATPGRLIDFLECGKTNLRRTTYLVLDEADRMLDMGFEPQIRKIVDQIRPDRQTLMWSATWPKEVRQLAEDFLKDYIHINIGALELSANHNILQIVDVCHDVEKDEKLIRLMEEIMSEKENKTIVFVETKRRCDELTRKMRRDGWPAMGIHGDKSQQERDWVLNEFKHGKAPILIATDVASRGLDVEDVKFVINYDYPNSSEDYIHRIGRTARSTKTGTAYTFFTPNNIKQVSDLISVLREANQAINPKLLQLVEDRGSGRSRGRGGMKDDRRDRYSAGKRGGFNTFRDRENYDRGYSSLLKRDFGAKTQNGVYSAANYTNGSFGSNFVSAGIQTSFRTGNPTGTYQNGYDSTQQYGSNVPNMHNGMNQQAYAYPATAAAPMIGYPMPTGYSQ
UniProt P47756, sequence (P47756 whole entry): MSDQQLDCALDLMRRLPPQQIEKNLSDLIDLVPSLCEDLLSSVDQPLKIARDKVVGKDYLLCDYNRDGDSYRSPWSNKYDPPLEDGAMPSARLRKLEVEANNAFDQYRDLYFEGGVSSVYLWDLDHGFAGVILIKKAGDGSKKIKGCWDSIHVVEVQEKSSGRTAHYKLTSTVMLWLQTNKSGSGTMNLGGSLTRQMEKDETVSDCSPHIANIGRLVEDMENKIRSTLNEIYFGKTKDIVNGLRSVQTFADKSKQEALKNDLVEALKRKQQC

Lysine labeling ratio R10:1, inactive:
NECTIN3 (lysine site: K255) (UniProt Q9NQS3) 4.2, IGF1R (lysine site: K474) (UniProt P08069) 3.24, UniProt P05787 (lysine site: K325) 12.1, DSG2 (lysine site: K430) (UniProt Q14126) 6.01, DDR1 (lysine site: K112) (UniProt Q08345) 2.03, PVR (lysine site: K153) (UniProt P15151) 4.25, NECTIN3 (lysine site: K249) (UniProt Q9NQS3) 5.88, TFPI (lysine site: K101) (UniProt P10646) 7.9, TXN (lysine site: K96) (UniProt P10599) 2.11, DDX5 (lysine site: K470) (UniProt P17844) 4.7, CAPZB (lysine site: K223) (UniProt P47756) 2.76, HSPA5 (lysine site: K523) (UniProt P11021) 3.39, SLC25A13 (lysine site: K408) (UniProt Q9UJS0) 2.67, UniProt Q8WXI7 (lysine site: K13228) 11.9

Lysine labeling ratio R10:1, active:
CTNNA1 (lysine site: K199) (UniProt P35221) 1.43, UniProt Q15149 (lysine site: K1725) 1.57, ANPEP (lysine site: K836) (UniProt P15144) 0.79

From the supplement of paper PMC11001985
